In assay [1] the target is T1, Serine/threonine-protein kinase TBK1 (Homo sapiens) (UniProt Q9UHD2).
T1 sequence (whole entry): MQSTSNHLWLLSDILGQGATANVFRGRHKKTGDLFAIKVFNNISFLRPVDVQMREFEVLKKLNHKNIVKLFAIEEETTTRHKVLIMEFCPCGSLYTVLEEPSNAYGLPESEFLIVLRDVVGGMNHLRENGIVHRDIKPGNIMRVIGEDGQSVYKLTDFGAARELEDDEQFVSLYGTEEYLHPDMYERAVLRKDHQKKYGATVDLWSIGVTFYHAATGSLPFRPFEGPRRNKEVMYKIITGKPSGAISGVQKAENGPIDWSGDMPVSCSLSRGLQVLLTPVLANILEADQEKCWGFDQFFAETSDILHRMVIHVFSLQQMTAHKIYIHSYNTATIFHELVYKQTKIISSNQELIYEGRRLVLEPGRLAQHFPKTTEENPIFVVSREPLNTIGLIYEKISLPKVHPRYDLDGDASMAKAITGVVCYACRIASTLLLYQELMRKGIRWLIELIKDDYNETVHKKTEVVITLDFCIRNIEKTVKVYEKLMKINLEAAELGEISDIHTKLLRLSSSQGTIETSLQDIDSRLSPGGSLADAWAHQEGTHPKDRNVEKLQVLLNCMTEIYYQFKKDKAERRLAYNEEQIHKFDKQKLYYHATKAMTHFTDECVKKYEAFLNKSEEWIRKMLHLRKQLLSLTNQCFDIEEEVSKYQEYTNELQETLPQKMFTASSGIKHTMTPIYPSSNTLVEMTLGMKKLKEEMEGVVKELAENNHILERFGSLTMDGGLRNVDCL
Particulars: at 10 µM.

In assay [2] the target is T2, TGF-beta receptor type-1 (Homo sapiens) (UniProt P36897).
T2 sequence (whole entry): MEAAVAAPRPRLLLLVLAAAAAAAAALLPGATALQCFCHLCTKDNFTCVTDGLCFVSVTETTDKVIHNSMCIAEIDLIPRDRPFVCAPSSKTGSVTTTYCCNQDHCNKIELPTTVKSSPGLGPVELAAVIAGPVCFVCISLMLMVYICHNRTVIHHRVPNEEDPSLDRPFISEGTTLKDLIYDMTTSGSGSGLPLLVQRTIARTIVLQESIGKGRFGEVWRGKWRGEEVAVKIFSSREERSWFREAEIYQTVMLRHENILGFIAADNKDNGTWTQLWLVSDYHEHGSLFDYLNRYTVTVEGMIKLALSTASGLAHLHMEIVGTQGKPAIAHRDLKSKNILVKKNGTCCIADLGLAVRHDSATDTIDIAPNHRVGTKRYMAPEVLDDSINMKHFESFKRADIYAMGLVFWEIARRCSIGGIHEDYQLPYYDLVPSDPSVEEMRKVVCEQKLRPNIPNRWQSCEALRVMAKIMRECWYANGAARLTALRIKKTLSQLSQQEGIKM
Particulars: at 1 µM.

Assay [3] deals with T2, TGF-beta receptor type-1 (Homo sapiens). The conditions noted are these: at 10 µM.
Assay [4] deals with Interleukin-1 receptor-associated kinase 1 (Homo sapiens) (UniProt P51617). The conditions noted are these: at 1 µM.
Interleukin-1 receptor-associated kinase 1 (Homo sapiens), sequence (P51617 whole entry, looked up): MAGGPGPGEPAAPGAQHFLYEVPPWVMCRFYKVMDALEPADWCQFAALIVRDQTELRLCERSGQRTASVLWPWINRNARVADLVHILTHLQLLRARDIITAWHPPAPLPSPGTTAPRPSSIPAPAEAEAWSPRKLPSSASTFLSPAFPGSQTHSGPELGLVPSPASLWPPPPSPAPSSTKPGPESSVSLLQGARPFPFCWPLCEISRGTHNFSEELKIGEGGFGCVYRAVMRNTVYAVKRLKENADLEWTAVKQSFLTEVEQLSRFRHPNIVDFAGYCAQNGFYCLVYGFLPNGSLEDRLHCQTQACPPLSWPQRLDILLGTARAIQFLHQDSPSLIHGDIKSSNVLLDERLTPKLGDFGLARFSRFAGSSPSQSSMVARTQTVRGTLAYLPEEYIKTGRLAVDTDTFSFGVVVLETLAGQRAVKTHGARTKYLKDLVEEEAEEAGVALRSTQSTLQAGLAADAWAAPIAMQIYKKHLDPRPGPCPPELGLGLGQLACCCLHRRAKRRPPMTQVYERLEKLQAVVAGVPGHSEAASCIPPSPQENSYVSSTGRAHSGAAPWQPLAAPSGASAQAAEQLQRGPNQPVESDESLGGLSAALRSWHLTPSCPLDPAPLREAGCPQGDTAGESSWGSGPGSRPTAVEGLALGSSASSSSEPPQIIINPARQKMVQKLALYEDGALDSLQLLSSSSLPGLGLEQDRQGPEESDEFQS
Assay [5] has the same target. Particulars: at 10 µM.
Assay [6] addresses Insulin receptor-related protein (Homo sapiens) (UniProt P14616). Particulars: at 1 µM.
The target is the same in assay [7]. Particulars: at 10 µM.
The target in assay [8] is Insulin-like growth factor 1 receptor (Homo sapiens) (UniProt P08069). Particulars: at 1 µM.
Insulin-like growth factor 1 receptor (Homo sapiens), sequence (P08069 31-736 limits assumed): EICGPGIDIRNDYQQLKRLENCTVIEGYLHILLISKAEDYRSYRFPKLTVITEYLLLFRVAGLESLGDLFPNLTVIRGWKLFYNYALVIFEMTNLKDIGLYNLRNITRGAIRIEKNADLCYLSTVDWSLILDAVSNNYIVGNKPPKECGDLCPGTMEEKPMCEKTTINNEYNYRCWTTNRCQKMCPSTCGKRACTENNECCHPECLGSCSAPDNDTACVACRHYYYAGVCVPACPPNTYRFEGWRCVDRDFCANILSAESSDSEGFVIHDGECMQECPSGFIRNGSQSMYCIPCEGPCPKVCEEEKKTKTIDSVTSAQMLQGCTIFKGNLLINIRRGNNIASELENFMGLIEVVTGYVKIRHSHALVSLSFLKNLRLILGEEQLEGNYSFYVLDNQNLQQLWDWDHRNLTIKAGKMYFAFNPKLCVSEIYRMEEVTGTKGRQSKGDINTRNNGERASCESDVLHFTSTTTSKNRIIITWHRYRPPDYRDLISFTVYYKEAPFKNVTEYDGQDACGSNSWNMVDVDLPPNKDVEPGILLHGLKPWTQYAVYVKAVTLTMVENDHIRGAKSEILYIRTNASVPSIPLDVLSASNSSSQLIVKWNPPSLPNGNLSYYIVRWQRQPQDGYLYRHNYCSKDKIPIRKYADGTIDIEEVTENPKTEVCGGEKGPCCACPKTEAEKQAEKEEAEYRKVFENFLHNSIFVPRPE
Insulin-like growth factor 1 receptor (Homo sapiens), sequence (P08069 741-1367 limits assumed): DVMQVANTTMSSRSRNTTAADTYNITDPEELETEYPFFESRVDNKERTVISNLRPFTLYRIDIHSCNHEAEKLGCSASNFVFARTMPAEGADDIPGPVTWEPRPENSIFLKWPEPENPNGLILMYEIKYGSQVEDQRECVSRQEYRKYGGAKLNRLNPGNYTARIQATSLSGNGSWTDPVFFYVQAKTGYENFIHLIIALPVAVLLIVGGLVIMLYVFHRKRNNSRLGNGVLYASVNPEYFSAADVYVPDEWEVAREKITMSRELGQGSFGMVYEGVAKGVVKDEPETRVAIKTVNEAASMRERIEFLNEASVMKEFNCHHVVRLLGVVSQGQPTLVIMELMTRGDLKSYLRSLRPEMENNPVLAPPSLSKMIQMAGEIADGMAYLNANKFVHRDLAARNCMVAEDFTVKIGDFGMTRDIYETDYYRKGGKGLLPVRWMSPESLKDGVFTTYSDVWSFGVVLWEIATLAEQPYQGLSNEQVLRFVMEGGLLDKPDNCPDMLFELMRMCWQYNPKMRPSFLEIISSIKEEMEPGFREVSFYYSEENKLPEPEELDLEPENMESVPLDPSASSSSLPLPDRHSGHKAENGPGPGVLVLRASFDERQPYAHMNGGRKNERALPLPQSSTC
For assay [9], the target named is T3, Inhibitor of nuclear factor kappa-B kinase subunit beta (Homo sapiens) (UniProt O14920).
T3 sequence (whole entry): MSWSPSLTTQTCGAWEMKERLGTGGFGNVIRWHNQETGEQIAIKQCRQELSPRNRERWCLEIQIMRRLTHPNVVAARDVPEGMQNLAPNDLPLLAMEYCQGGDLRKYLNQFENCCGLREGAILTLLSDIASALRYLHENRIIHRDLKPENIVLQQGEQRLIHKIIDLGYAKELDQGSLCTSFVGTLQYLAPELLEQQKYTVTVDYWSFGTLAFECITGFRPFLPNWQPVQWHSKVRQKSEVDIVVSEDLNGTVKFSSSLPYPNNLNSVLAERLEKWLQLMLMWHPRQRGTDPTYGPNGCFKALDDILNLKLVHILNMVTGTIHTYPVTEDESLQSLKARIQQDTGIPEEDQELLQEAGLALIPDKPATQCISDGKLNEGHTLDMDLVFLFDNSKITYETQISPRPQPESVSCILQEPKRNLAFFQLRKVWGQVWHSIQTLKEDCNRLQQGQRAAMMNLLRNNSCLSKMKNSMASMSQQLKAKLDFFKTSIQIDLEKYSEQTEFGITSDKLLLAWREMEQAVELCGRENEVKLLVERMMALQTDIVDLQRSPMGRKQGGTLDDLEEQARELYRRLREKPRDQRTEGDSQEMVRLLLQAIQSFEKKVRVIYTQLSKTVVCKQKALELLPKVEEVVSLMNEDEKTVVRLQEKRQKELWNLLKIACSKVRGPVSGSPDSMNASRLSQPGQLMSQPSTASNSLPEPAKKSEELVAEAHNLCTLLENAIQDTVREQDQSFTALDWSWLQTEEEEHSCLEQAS
The conditions noted are these: at 1 µM.

In assay [10] the target is T3, Inhibitor of nuclear factor kappa-B kinase subunit beta (Homo sapiens). The conditions noted are these: at 10 µM.
Assay [11] deals with Insulin receptor (Homo sapiens) (UniProt P06213). Particulars: at 1 µM.
Insulin receptor (Homo sapiens), sequence (P06213 28-758 limits assumed): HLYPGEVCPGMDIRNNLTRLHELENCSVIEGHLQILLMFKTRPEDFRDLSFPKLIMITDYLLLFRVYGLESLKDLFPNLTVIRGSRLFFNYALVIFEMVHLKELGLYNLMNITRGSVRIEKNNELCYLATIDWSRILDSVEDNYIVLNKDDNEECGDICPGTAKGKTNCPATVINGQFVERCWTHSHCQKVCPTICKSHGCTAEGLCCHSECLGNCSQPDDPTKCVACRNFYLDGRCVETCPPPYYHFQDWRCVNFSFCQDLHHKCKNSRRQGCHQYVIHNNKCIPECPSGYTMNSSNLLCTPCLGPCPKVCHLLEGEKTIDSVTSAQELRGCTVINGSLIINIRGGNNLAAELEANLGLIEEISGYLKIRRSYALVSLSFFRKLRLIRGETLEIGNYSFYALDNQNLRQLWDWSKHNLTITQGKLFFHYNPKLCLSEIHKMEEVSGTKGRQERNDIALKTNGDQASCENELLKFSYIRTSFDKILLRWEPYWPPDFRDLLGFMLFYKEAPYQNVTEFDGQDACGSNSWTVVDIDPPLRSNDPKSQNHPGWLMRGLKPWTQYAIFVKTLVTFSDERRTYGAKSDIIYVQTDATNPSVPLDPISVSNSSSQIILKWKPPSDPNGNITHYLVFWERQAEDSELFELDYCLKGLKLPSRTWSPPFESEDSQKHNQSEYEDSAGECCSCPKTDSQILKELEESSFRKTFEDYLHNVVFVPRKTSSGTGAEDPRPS
Insulin receptor (Homo sapiens), sequence (P06213 763-1382 limits assumed): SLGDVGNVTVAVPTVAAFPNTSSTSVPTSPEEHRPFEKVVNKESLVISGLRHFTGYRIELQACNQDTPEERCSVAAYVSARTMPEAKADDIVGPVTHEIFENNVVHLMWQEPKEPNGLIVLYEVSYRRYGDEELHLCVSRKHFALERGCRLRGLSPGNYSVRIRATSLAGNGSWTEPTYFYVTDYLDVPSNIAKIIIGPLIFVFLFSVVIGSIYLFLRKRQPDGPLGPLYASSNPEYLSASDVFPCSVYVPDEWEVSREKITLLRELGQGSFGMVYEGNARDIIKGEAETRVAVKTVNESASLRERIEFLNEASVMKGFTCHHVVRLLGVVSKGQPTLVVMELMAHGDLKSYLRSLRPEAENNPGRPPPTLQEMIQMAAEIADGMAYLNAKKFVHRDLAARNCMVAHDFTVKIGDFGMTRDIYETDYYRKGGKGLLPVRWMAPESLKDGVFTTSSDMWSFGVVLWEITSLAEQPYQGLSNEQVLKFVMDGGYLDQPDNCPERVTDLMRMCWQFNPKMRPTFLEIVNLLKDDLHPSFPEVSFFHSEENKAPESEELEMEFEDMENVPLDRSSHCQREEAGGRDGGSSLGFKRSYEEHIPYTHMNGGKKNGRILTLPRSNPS
Assay [12] has the same target. Particulars: at 10 µM.
Assay [13] has the same target. Particulars: at 10 µM. This is another data set of the same source.
Assay [14] has as its target T4, Interleukin-1 receptor-associated kinase 4 (Homo sapiens) (UniProt Q9NWZ3).
T4 sequence (whole entry): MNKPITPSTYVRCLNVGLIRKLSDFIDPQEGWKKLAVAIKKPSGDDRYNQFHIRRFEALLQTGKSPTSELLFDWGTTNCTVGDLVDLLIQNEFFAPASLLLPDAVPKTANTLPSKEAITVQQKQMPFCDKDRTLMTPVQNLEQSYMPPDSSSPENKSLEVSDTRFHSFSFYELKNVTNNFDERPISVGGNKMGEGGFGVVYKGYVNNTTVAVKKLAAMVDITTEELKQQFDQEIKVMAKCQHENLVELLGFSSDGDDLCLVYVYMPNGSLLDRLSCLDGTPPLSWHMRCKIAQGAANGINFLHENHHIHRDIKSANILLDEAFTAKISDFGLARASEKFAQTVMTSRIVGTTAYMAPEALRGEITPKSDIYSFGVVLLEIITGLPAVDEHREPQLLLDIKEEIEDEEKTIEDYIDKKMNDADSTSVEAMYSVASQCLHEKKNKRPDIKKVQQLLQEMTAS
The conditions noted are these: at 1 µM.

For assay [15], the target named is T4, Interleukin-1 receptor-associated kinase 4 (Homo sapiens). Particulars: at 10 µM.
The target of assay [16] is T5, Tyrosine-protein kinase ITK/TSK (Homo sapiens) (UniProt Q08881).
T5 sequence (whole entry): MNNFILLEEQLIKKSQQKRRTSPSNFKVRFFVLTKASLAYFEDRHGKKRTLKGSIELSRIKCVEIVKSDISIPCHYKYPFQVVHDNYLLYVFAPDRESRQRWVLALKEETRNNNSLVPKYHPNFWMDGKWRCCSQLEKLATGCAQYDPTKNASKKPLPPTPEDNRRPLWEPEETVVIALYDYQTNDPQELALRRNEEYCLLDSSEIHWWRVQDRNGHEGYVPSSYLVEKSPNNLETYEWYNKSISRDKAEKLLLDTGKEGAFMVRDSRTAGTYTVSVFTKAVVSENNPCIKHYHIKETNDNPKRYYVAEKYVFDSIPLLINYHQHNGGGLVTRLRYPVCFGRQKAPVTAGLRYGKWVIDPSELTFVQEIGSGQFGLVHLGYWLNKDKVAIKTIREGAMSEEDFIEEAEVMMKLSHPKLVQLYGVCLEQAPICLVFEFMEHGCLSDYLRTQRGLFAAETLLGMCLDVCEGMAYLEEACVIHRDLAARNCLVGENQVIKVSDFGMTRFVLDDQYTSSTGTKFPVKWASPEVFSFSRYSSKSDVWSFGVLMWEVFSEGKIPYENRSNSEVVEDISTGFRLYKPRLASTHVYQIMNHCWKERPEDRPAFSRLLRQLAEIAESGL
Particulars: at 1 µM.

The target of assay [17] is T6, Inhibitor of nuclear factor kappa-B kinase subunit alpha (Homo sapiens) (UniProt O15111).
T6 sequence (whole entry): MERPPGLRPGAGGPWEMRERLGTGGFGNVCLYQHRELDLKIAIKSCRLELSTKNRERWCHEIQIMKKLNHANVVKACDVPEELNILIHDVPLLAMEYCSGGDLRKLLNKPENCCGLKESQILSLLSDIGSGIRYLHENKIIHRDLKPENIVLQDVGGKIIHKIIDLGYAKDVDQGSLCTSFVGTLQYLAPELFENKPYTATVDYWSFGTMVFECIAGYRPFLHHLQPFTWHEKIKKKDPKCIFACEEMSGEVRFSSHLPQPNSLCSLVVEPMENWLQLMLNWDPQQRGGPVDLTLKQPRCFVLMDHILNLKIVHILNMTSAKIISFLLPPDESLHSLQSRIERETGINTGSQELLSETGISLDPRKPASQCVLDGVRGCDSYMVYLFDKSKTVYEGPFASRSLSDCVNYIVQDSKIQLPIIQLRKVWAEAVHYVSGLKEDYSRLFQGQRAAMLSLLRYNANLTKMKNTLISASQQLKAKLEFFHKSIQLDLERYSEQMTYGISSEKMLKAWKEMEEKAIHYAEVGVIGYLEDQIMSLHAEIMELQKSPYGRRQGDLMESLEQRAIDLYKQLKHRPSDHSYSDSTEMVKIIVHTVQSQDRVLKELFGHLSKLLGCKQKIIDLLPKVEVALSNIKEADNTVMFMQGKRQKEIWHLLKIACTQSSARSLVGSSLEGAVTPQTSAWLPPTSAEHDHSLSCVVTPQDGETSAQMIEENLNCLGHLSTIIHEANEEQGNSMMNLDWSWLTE
Particulars: at 1 µM.

Assay [18] addresses T6, Inhibitor of nuclear factor kappa-B kinase subunit alpha (Homo sapiens). Particulars: at 10 µM.
For assay [19], the target named is Insulin-like growth factor 1 receptor (Homo sapiens) (UniProt P08069). The conditions noted are these: at 10 µM.
Assay [20] deals with Insulin receptor (Homo sapiens) (UniProt P06213). Particulars: at 1 µM. This is another data set of the same source.

As a reminder, the residual activity is the signal under treatment as a percentage of the control signal.

Structures are written as SMILES.

Insulin receptor-related protein (Homo sapiens), sequence (P14616 27-742 limits assumed): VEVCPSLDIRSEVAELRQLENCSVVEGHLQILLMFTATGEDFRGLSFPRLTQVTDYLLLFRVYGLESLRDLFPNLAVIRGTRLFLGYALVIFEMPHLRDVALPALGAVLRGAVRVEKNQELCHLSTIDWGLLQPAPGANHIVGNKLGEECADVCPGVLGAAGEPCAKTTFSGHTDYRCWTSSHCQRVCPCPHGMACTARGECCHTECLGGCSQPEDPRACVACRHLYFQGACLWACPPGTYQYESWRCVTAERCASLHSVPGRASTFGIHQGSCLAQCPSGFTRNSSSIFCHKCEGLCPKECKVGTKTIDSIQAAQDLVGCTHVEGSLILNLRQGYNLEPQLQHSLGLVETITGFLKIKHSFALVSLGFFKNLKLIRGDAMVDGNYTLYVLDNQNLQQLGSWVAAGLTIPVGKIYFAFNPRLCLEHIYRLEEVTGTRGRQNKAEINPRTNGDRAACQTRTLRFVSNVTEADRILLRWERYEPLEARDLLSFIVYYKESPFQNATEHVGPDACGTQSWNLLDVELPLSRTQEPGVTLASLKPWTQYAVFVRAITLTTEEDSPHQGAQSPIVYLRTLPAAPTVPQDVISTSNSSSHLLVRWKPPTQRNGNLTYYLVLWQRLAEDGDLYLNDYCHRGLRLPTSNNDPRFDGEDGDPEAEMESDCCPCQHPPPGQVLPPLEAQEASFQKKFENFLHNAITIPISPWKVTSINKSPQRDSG
Insulin receptor-related protein (Homo sapiens), sequence (P14616 747-1297 limits assumed): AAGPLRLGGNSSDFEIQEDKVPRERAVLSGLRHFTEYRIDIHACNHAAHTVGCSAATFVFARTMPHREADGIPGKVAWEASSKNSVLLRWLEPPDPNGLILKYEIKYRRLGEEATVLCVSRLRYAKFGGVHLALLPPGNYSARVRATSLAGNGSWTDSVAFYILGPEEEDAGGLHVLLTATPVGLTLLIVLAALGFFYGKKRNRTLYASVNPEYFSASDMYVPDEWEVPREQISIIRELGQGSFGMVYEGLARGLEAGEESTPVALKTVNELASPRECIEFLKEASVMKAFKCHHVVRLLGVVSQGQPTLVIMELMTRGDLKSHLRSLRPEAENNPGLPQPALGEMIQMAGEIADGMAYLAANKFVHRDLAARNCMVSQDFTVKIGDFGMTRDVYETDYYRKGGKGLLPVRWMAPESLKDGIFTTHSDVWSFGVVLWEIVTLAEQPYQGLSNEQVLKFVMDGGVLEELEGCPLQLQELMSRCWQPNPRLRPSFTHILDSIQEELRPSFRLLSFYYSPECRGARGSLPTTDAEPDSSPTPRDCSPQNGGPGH

Consider `CC(C)N(CCC(=O)c1ccc2ccccc2c1)Cc1ccccc1`, for which the residual activity was 51% in [1]; 76% in assay [2]; 74% in assay [3]; 83% in assay [4]; 77% in assay [5]; 131% in [6]. Further, the residual activity in [7] is 82%.

Consider `CCN1/C(=C/C(C)=O)Sc2ccc(OC)cc21`, for which the residual activity in assay [1] was found to be 51%.

As to `CN(C)S(=O)(=O)c1ccc2c(c1)/C(=C/c1cc3c([nH]1)CCCC3)C(=O)N2`, the residual activity in [1] came to 60%; in assay [2], 88%; in [3] it was 91%; in [8], 93%; in assay [9] it was 100%; in assay [10], 63%. In addition, the residual activity in assay [11] amounted to 93%; in [12] it was 88%; in assay [13], 95%; in [4] it was 9%; in assay [5], 0%; in assay [14], 19%. Moreover, the residual activity in assay [15] stood at 17%; in [6] it was 85%; in assay [7], 77%; in [16] it was 23%.

Regarding `O=C(c1cc2cc(O)ccc2[nH]1)c1cc2cc(O)ccc2[nH]1`, the residual activity came to 2% in assay [1]; 79% in [2]; 80% in assay [3]; 109% in assay [17]; 77% in assay [18]; 70% in assay [9]. Moreover, the residual activity in assay [10] was determined as 34%; in [4], 65%; in [5], 23%; in assay [14], 50%; in assay [15] it was 20%; in [7], 55%. Also, the residual activity in assay [16] is 64%.

As for `O=C(CCCc1ccc(-c2ccccc2F)cc1)Nc1ccc(O)cc1`, the residual activity in assay [1] was 73%; in assay [2], 108%; in assay [3], 112%; in [8], 100%; in assay [19] it was 92%; in assay [17] it was 101%. In addition, the residual activity was determined as 129% in assay [18]; 101% in assay [10]; 112% in [11]; 102% in assay [12]; 97% in assay [20]; 97% in assay [13]. The residual activity was 78% in [4]; 93% in assay [14]; 82% in assay [15]; 88% in assay [6]; 98% in assay [7]; 90% in assay [16].

Take `COc1cc2ncnc(Nc3cccc(Cl)c3)c2cc1OC`: the residual activity in [1] was determined as 59%; in assay [2], 100%; in assay [3], 103%; in assay [8] it was 115%; in assay [11], 110%; in [4], 84%. Besides, the residual activity in assay [5] came to 35%; in assay [14], 64%; in assay [15], 5%; in assay [6], 105%; in [7] it was 102%; in assay [16], 100%.

On to `Nc1ncnc2c1c(-c1ccc(Oc3ccccc3)cc1)cn2C1CCCC1`, for which the residual activity worked out at 54% in assay [1]; 76% in assay [2]; 72% in assay [3]; 100% in assay [8]; 58% in [19]; 104% in [17]. Besides, the residual activity in assay [18] is 103%; in assay [10] it was 91%; in assay [11], 96%; in [12], 109%; in assay [20] it was 90%; in [13], 50%. Besides, the residual activity in [4] came out at 83%; in assay [5] it was 74%; in assay [14] it was 94%; in assay [6], 114%; in assay [7], 15%; in [16], 58%.

The values above are taken from ChEMBL document CHEMBL2218924, “A broad activity screen in support of a chemogenomic map for kinase signalling research and drug discovery” (Biochem J, 2013).
